From PubChem BioAssay (NCI)
The panel holds about 83,000 compounds, 20% with a hit somewhere; the sample as a whole holds those more often.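 48-hour exposure, single concentration, 96-well plates; percent growth endpoint where 0 means no net growth. Active: below 10.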 The source made the active and inactive calls.

Experiments:
Assay in all cases: NCI-60 one-dose screen, 48 h (100 = growth as untreated, 0 = no growth, -100 = all killed)
Details in all cases: 10 µM unless noted
T-47D breast = system: T-47D breast
BT-549 breast = system: BT-549 breast
MDA-MB-435 melanoma = system: MDA-MB-435 melanoma
SW-620 colon = system: SW-620 colon
MCF7 breast = system: MCF7 breast
HCC-2998 colon = system: HCC-2998 colon
KM12 colon = system: KM12 colon
HCT-116 colon = system: HCT-116 colon

Measured: growth

CC/C=C\CCC/C=C1/C(=O)C=C[C@@H]1C/C=C\CCCC(=O)OC
inactive: T-47D breast 34.4% | MCF7 breast 17%
active: BT-549 breast -25% | MDA-MB-435 melanoma -22.3% | SW-620 colon 3.05% | HCC-2998 colon 8.12% | KM12 colon -20.6%

COc1ccc2cc(-c3ccnc4c(N=Nc5ccc(Cl)cc5)c(N)nn34)ccc2c1
inactive: T-47D breast 94.5% | BT-549 breast 99.9% | MDA-MB-435 melanoma 105% | SW-620 colon 101% | MCF7 breast 97.3% | HCC-2998 colon 97.6% | KM12 colon 103%

CCC1S/C(=N\N=C(\C)c2cc3cc(Cl)ccc3o2)N(c2ccccc2)C1=O (stereo unspecified)
inactive: T-47D breast 88.5% | BT-549 breast 119% | MDA-MB-435 melanoma 96.4% | SW-620 colon 90% | MCF7 breast 100% | HCC-2998 colon 83.2% | KM12 colon 91.6%

O=C(O)c1cn(C2CC2)c2cc(N3CCN(C(=O)Nc4nc(-c5ccc(Br)cc5)cs4)CC3)c(F)cc2c1=O
active: BT-549 breast 1.15% | MDA-MB-435 melanoma 9.05% | MCF7 breast 5.12%
inactive: T-47D breast 27.3% | SW-620 colon 21.6% | HCC-2998 colon 35.4% | KM12 colon 11.1%

O=C1c2ccccc2C(=O)c2c1c(C(=O)NCc1ccccc1)c1ccccn21
inactive: T-47D breast 103% | BT-549 breast 101% | MDA-MB-435 melanoma 103% | SW-620 colon 94.2% | MCF7 breast 79% | HCC-2998 colon 99.9% | KM12 colon 101%

C/C(=N\O)c1ccc(NC(=O)CSc2nnc(-c3cc(-c4ccc(S(N)(=O)=O)cc4)nc4ccccc34)n2-c2ccccc2)cc1
inactive: T-47D breast 36.6% | BT-549 breast 67.9% | SW-620 colon 74.7% | MCF7 breast 44.6% | HCT-116 colon 53.2% | HCC-2998 colon 87.5% | KM12 colon 65%

Cc1ccc2c(-n3nc(C#N)c(C#N)c3N)cc(=O)[nH]c2c1
inactive: T-47D breast 77% | BT-549 breast 86.9% | SW-620 colon 99.3% | MCF7 breast 85.1% | HCT-116 colon 76% | HCC-2998 colon 139% | KM12 colon 94.8%

Clc1ccccc1-c1cnn2cc(-c3ccccc3)cnc12
inactive: T-47D breast 78.9% | BT-549 breast 83.1% | SW-620 colon 76.9% | MCF7 breast 75.3% | HCT-116 colon 69% | HCC-2998 colon 85.9% | KM12 colon 63.8%

COc1ccc(C(=O)Cn2c(C(=O)c3ccc(Cl)cc3)nc3ccccc32)cc1
inactive: T-47D breast 73.8% | BT-549 breast 88.8% | SW-620 colon 32.7% | MCF7 breast 20.4% | HCT-116 colon 26.9% | HCC-2998 colon 72.7% | KM12 colon 38.2%

COc1cc2nc3sc(C(=O)Nc4ccc(C(=O)OC(C)C)cc4)c(C(=O)Nc4ccc(Cl)cc4C)n3c(=O)c2cc1OC
inactive: T-47D breast 46.5% | BT-549 breast 96.7% | SW-620 colon 38.7% | MCF7 breast 52.2% | HCT-116 colon 76.3% | HCC-2998 colon 20.5% | KM12 colon 52.3%

COC(=O)c1nc(-c2ccccc2)oc1S(=O)(=O)NCC(c1ccc(Cl)cc1)N1CCOCC1 (stereo unspecified)
inactive: T-47D breast 53.5% | BT-549 breast 56% | SW-620 colon 18.7% | MCF7 breast 31.7% | HCT-116 colon 62.2% | HCC-2998 colon 121% | KM12 colon 89%

O=C(Nc1ncc(Cc2cc(C(F)(F)F)ccc2Cl)s1)c1cccs1
inactive: T-47D breast 31.9% | BT-549 breast 46.9% | SW-620 colon 47% | MCF7 breast 30% | HCT-116 colon 39.9% | HCC-2998 colon 64.5% | KM12 colon 29.5%

CCOC(=O)c1cc(C(=O)c2cc(OC)c(OC)c(OC)c2)n2ccccc12
inactive: T-47D breast 47.5% | BT-549 breast 40% | SW-620 colon 29.8% | MCF7 breast 23.7% | HCT-116 colon 18.9% | HCC-2998 colon 39.4% | KM12 colon 25.2%

COc1ccc(CNc2c3ccccc3nc3ccccc23)c(OC)c1
inactive: T-47D breast 52.9% | BT-549 breast 66.7% | SW-620 colon 20.7% | MCF7 breast 14.5% | HCT-116 colon 12.8% | HCC-2998 colon 35.6% | KM12 colon 54.3%

CNC(=O)c1ccccc1Nc1nc(Nc2cc(OC)c(OC)c(OC)c2)ncc1Br
active: T-47D breast -25.2% | BT-549 breast -93.5% | SW-620 colon 5.27% | MCF7 breast 1.48% | HCT-116 colon 1.45% | HCC-2998 colon -32.5% | KM12 colon 7.57%

COc1cc(/C=C2\CN(S(=O)(=O)c3ccccc3)C/C(=C\c3cc(CN4CCCCC4)c(O)c(OC)c3)C2=O)cc(CN2CCCCC2)c1O
inactive: T-47D breast 89.2%
active: BT-549 breast -39.9% | SW-620 colon -74.5% | MCF7 breast -51.9% | HCT-116 colon -67.4% | HCC-2998 colon -68% | KM12 colon -87.1%

CCN1CCN(CC(=O)Nc2nc3ccc(NCc4ccc(F)cc4)cc3s2)CC1
inactive: T-47D breast 86.8% | BT-549 breast 97.9% | SW-620 colon 92.3% | MCF7 breast 92.1% | HCC-2998 colon 110% | KM12 colon 94.5%

Cc1nc2c(=O)nc3s/c(=C\c4ccco4)c(=O)n3c2nc1C
inactive: T-47D breast 94.3% | BT-549 breast 110% | SW-620 colon 111% | MCF7 breast 96.4% | HCT-116 colon 101% | HCC-2998 colon 97.2% | KM12 colon 105%

COc1ccc2c(c1)c(-c1nc(-c3c[nH]c4ncccc34)cs1)cn2CCO
inactive: T-47D breast 23.4% | BT-549 breast 41.7% | SW-620 colon 63.1% | MCF7 breast 20.1% | HCT-116 colon 50.9% | HCC-2998 colon 58.9% | KM12 colon 20.7%

COc1ccc2c(c1)CCc1[nH]nc(-c3cc(OC)c(OC)c(OC)c3)c1-2
active: BT-549 breast 5.42% | MCF7 breast 6.38% | HCT-116 colon -3.02% | HCC-2998 colon 5.58% | KM12 colon 7.02%
inactive: T-47D breast 31.3% | SW-620 colon 20.4%

N#C/C(=C\c1cn(Cc2ccccc2)c2ccccc12)C(=O)Nc1ncc(Cc2ccccc2Cl)s1
inactive: BT-549 breast 52.8% | MCF7 breast 23.8% | HCC-2998 colon 58.4% | KM12 colon 26.4%
active: T-47D breast -29.3% | SW-620 colon 2.61%

N=C(N)c1ccc(-c2ccc(-c3cc(Cl)cc(Cl)c3)s2)nc1
inactive: T-47D breast 84.2% | BT-549 breast 97.5% | HCC-2998 colon 28.1%
active: SW-620 colon -59.2% | MCF7 breast -47% | HCT-116 colon -73.6% | KM12 colon -75.3%

Cc1c(Cl)cccc1C(=O)Nc1nc2c(s1)CN(C(=O)c1ccc(C(F)(F)F)cc1)CC2
inactive: T-47D breast 60.9% | BT-549 breast 24.8% | SW-620 colon 18.6% | MCF7 breast 17.3% | HCC-2998 colon 28.4% | KM12 colon 18.9%
active: HCT-116 colon 8.9%

O=C1/C(=C\c2cccc3nccnc23)SC(=S)N1CCc1ccc(O)cc1
inactive: T-47D breast 82.5% | BT-549 breast 96% | SW-620 colon 101% | MCF7 breast 94.4% | HCT-116 colon 92% | HCC-2998 colon 116% | KM12 colon 97.1%

CC(C)(C)n1cc(-c2ccnc(NCCNS(=O)(=O)c3ccc(O)cc3)c2)c(-c2cccc(O)c2)n1
inactive: T-47D breast 88.4% | BT-549 breast 93.6% | SW-620 colon 103% | MCF7 breast 81.5% | HCT-116 colon 82.4% | HCC-2998 colon 122% | KM12 colon 94.7%

Nc1nc(N)c(N=Nc2ccccc2)c(-c2ccccc2)n1
inactive: T-47D breast 10.2% | BT-549 breast 47% | SW-620 colon 86.3% | MCF7 breast 19.4% | HCT-116 colon 69.7% | HCC-2998 colon 76.4% | KM12 colon 33.4%

CCOC(=O)C1=C(C)/C(=C\c2[nH]c(C)c(C(=O)OCC)c2C)N=C1C
active: SW-620 colon 2.24%
inactive: T-47D breast 66.8% | BT-549 breast 98.1% | MCF7 breast 88.2% | HCT-116 colon 74.5% | HCC-2998 colon 109% | KM12 colon 81.9%

Cc1ccc(C)c(/C=C2\CN(C(=O)OC(C)(C)C)C/C(=C\c3cc(C)ccc3C)C2=O)c1
active: HCT-116 colon -16.7%
inactive: T-47D breast 61.4% | BT-549 breast 85.5% | SW-620 colon 18.5% | MCF7 breast 23.3% | HCC-2998 colon 52.2% | KM12 colon 16.7%

Cc1ccnc(Nc2ccc([N+](=O)[O-])c(NCCN3CCOCC3)n2)c1
active: HCT-116 colon -12.9% | KM12 colon 5.83%
inactive: T-47D breast 83.9% | BT-549 breast 18.6% | SW-620 colon 27.9% | MCF7 breast 21% | HCC-2998 colon 14.4%

CCOC(=O)c1cnc2c(N=Nc3ccc(OC)cc3)c(N)nn2c1N
inactive: T-47D breast 104% | BT-549 breast 120% | SW-620 colon 101% | MCF7 breast 85.9% | HCT-116 colon 101% | HCC-2998 colon 106% | KM12 colon 99.6%

CCOC(=O)C1=C(C)C(Cl)=N/C1=C\c1[nH]c(Cl)c(C)c1C(=O)OCC
inactive: T-47D breast 94.9% | BT-549 breast 91.2% | SW-620 colon 106% | MCF7 breast 90.3% | HCT-116 colon 84.5% | HCC-2998 colon 130% | KM12 colon 100%

CCNc1ccc(-c2nc3ccccc3n3cccc23)cc1
inactive: T-47D breast 55.1% | BT-549 breast 90.4% | SW-620 colon 92.5% | MCF7 breast 34.4% | HCT-116 colon 88.9% | HCC-2998 colon 92.4% | KM12 colon 72.8%

CCOC(=O)c1c(C)nc2ccccc2c1/C=C/c1cccs1
inactive: T-47D breast 17.4% | BT-549 breast 77.4% | SW-620 colon 91.9% | MCF7 breast 39.5% | HCT-116 colon 61.3% | HCC-2998 colon 79.4% | KM12 colon 77.8%

COc1ccc(/C=C/c2ccc3ccccc3n2)c(OC)c1
inactive: T-47D breast 72.8% | BT-549 breast 67.8% | SW-620 colon 38.1% | MCF7 breast 57% | HCT-116 colon 62.3% | HCC-2998 colon 72.4% | KM12 colon 52.5%
